Assay results published in PubChem BioAssay AID485317 (Broad Institute, 2010).
Out of some 290,000 compounds screened, about 11,000 (3.8%) were called active.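 Rule for the calls: active = mean replicate inhibition above about 79%, with every replicate also reaching it (limit read from the data); inconclusive = only one of the two criteria met; inactive = mean below limit and not every replicate reaching it.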 This excerpt belongs to a sample that is enriched for actives.

Target: FAD-linked sulfhydryl oxidase ALR (Homo sapiens) (UniProt P55789)
Sequence (P55789 whole entry, looked up): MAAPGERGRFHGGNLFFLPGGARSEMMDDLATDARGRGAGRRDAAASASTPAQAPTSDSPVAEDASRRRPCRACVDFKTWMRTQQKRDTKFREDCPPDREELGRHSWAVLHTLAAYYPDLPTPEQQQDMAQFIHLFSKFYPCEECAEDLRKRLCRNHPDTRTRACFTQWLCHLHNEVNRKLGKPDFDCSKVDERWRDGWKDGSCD
Experiment: ALR-catalysed DTT oxidation blockers – biochemical, H2O2 detection, HRP-luminol luminescence, single point, primary screen (AID 485317)
Details: purified ALR, hits give high values, concentration not given here

| SMILES | inhibition |
| --- | --- |
| COc1ccc(F)cc1C(=O)COC(=O)c1n[nH]c(=O)c2ccccc12 | -1.76% (inactive) |
| O=C1OC(/C=C/c2ccccc2)=NC/1=C/c1ccco1 | 9.93% (inactive) |
| S=c1[nH]nc(COc2ccccc2)n1-c1ccccc1 | 31.7% (inactive) |
| CCOc1ccc(C(C)NC(=O)CN2C(=O)NC3(CCCCC3)C2=O)cc1OCC (centres undefined) | -15.6% (inactive) |
| O=C(c1ccc2ccccc2n1)N1CCN(c2ccccc2Cl)CC1 | 2.19% (inactive) |
| O=C(OCC(=O)N1CCCCCC1)c1ccc(Cl)nc1 | 8.08% (inactive) |
| CCOc1ccc(NS(=O)(=O)c2ccc(Cl)c(C(=O)N(C)Cc3cccnc3)c2)cc1 | -9.87% (inactive) |
| Cc1ccccc1N1CC(C(=O)Nc2ccc(S(=O)(=O)N3CCCC3)cc2)CC1=O (centres undefined) | -9.58% (inactive) |
| O=C(NCc1cccc(Cl)c1)C1CCC(=O)N(C2CC2)C1 (centres undefined) | -4.45% (inactive) |
| O=C(CSc1nc2nccnc2c(=O)n1Cc1cccs1)Nc1ccccc1F | 98.7% (active) |
| CC(=O)Nc1ccc(NC(=O)CSCc2cnn(-c3ccccc3)c2-n2cccc2)cc1 | 98.3% (active) |
| CC(C)Cn1c(CCC(=O)O)ccc1-c1cccs1 | 98.9% (active) |
| O=C(Cc1ccc(Br)cc1)NCCc1ccccc1 | -8.61% (inactive) |
| CC(C)Oc1ccccc1C(=O)NC(CO)C(=O)O (centres undefined) | 2.33% (inactive) |
| COc1ccccc1NC(=O)/C=C/C(=O)O | -9.66% (inactive) |
| Cc1cc(C(=O)OCC(=O)Nc2ccccc2Cl)c(C)o1 | -4% (inactive) |
| C=CCNC(=O)C1CC2c3ccccc3C1c1ccccc12 (centres undefined) | -7.82% (inactive) |
| CCOc1ccc(-n2c(SCC(=O)OC)nc3sc4c(c3c2=O)CCN(C)C4)cc1 | 99.2% (active) |
| COCCCN(C(=O)CSCc1ccc(C)cc1)c1c(N)n(Cc2ccccc2)c(=O)[nH]c1=O | 46.2% (inactive) |
| Cc1cc(/C=C2\SC(=O)N(C)C2=O)c(C)n1-c1cccc(C(=O)O)c1 | 81.6% (active) |
| C=CCn1c(CSc2nc3ccccc3s2)nnc1SCC(=O)NCc1ccco1 | 60.8% (inactive) |
| COc1ccc(C(=O)NNC(=S)NC(=O)c2ccccc2)cc1 | 34.7% (inactive) |
| COc1cc(Cl)c(C)cc1NC(=O)CSc1nnc(-c2cccnc2)n1Cc1ccco1 | 20.1% (inactive) |
| CC1CCCCC12NC(=O)N(CC(=O)OCC(=O)NCc1ccc(F)cc1)C2=O (centres undefined) | -8.04% (inactive) |

| SMILES | inhibition |
| --- | --- |
| COC(=O)C1CCN(C(=O)COC(=O)c2cc(S(=O)(=O)N3CCOCC3)ccc2C)CC1 | -15.3% (inactive) |
| Cc1ccc(S(=O)(=O)N2C3C=CC(C3)C2C(=O)O)cc1 (centres undefined) | 89.7% (active) |
| Cc1ccc(S(=O)(=O)N2[C@@H](c3ccccc3F)C(C(=O)O)=CC[C@H]2c2ccc(Cl)cc2)cc1 | 2.55% (inactive) |
| O=C(c1cc(-c2ccc(Cl)cc2)on1)N1CCN(c2ccccc2)CC1 | 4.35% (inactive) |
| CC(C)(C)NC(=O)CSC(=Nc1ccccc1F)NC#N | 98.7% (active) |
| COc1cc(/C=C2\CCCc3c2nc2ccccc2c3C(=O)O)cc(Cl)c1O | 98.2% (active) |
| CC(=O)NC(CC(=O)Nc1ccc(S(=O)(=O)N2CCOCC2)cc1)c1ccccc1 (centres undefined) | -5.33% (inactive) |
| CC1CCCN(C(=O)CN2C(=O)c3ccccc3S2(=O)=O)C1 (centres undefined) | -1.06% (inactive) |
| CCCN(CC(=O)Nc1ccccc1C)C(=O)c1ccc2[nH]c3c(c2c1)CC(C)CC3 (centres undefined) | -1.42% (inactive) |
| O=C(NCCN1CCOCC1)c1cccc(S(=O)(=O)Nc2ccc(F)cc2)c1 | -5.52% (inactive) |
| O=C(NCCS(=O)(=O)N1CCN(c2ccc(F)cc2)CC1)c1ccc2c(c1)OCO2 | 1.71% (inactive) |
| C[C@H](NC(=O)c1ccccc1Cl)C(=O)OCC(=O)N1CCN(c2ccccc2)CC1 | 50.7% (inactive) |
| CCN(Cc1ccccc1)C(=O)Cc1ccc(OC)c(S(=O)(=O)N2CCOCC2)c1 | -3.18% (inactive) |
| N#Cc1ccsc1NC(=O)CN1CCCCC1 | 3.1% (inactive) |
| CC1CCCN(C(=O)c2cc(-c3ccco3)nc3ccccc23)C1 (centres undefined) | 6.96% (inactive) |
| COc1ccc(NC(=O)CSc2ccc(-c3ccco3)nn2)c(OC)c1 | 0.2% (inactive) |
| COc1cccc(N2CCN(c3ccc4nnc(CCC(=O)N5CCN(C)CC5)n4n3)CC2)c1 | 98.2% (active) |
| O=[N+]([O-])c1ccc(N2CCN(CC(O)COc3ccccc3)CC2)cc1 (centres undefined) | 6.12% (inactive) |
| CN1c2ccc(C=O)c3c(C=O)ccc(c23)N(C)C1(C)C | 99.2% (active) |
| Cc1ccnc(N2CCCC(C(=O)NC3CC3)C2)n1 (centres undefined) | 1.74% (inactive) |
| CCc1noc(C)c1C(=O)NNC(=O)c1ccc(F)cc1 | 0.314% (inactive) |
| COc1cc(C(=S)NCc2ccccc2)cc(Br)c1O | 88.4% (active) |
| CN(C)/C=C1/Nc2ccccc2C1=O | 31.9% (inactive) |
| O=C(/C=C/c1ccc([N+](=O)[O-])cc1)NCCSCc1ccco1 | 98.4% (active) |

| SMILES | inhibition |
| --- | --- |
| CSc1nsc(SCC(=O)Nc2cc(C(=O)O)ccc2C)n1 | 8.91% (inactive) |
| O=C1COc2ccc(C(=O)COC(=O)CCOc3ccccc3)cc2N1 | -1.49% (inactive) |
| Cc1sc2ncnc(N3CCC(C(=O)Nc4ccc(F)cc4Cl)CC3)c2c1C | 1.27% (inactive) |
| CCn1c(CNC(=O)c2ccc(OC)c(OC)c2)nnc1SCC(=O)Nc1ccccc1 | -2.46% (inactive) |
| CN(C)CCn1c2c(c(SCC(=O)NCc3ccccc3)nc1=O)CCC2 | -45.9% (inactive) |
| Cc1c(OC(C)C(=O)N[C@@H](Cc2ccccc2)C(=O)O)ccc2c3c(c(=O)oc12)CCCC3 (some centres undefined) | 86.8% (active) |
| O=C(c1cn(-c2ccccc2)nc1-c1cccnc1)N1CCN(S(=O)(=O)c2ccccc2F)CC1 | -0.713% (inactive) |
| Cc1nnc(SCC2=C(C(=O)O)N3C(=O)C(NC(=O)Cn4nc(C)c(Cl)c4C)C3SC2)s1 (centres undefined) | -10.4% (inactive) |
| Cc1ccc(CC(=O)N(C)CC(=O)N(CC(C)C)c2c(N)n(CC(C)C)c(=O)[nH]c2=O)cc1C | -5.01% (inactive) |
| O=C(Nc1ccccc1N1CCCC1)c1ccc2ccccc2c1 | 77% (active) |
| COCCN(C(=O)COC(=O)Cc1cccc(OC)c1)c1c(N)n(Cc2ccccc2)c(=O)[nH]c1=O | 3.3% (inactive) |
| CC(C)NC(=O)c1ccc(Cl)cc1Cl | -6.81% (inactive) |
| CN(CC(=O)Nc1ccccc1Cl)C(=O)c1ccccc1SCC(=O)N1CCCC1 | -3.42% (inactive) |
| COc1ccc(C(=O)N2CCN(c3ncccn3)CC2)cc1S(=O)(=O)N1CCOCC1 | -2.44% (inactive) |
| Cc1ccc(C(=O)CNc2ccc(F)cc2)cc1 | -18.2% (inactive) |
| COc1cc(N=Cc2c(O)c3ccccc3oc2=O)c(OC)cc1Cl | -4.24% (inactive) |
| Cc1cccc(NC(=O)c2sc(-c3ccccc3)nc2-c2ccc([N+](=O)[O-])cc2)c1 | -3.26% (inactive) |
| COCC(=O)Nc1ccc(Br)cc1 | -12.4% (inactive) |
| CCN(CC)c1ccc2oc(=O)c(C)nc2c1 | 96.5% (active) |
| Cc1cccc(C(=O)N2CCCC(Nc3ccc(C(C)C)cc3)C2)n1 (centres undefined) | 97.8% (active) |
| COc1ccccc1C(=O)Nc1ccc(OCC(=O)N2CCCCC2)cc1 | 2.28% (inactive) |
| CCN(CC(=O)NCc1ccc(Cl)cc1)C(=O)c1c(C)noc1C | -1.1% (inactive) |
| O=C(NNC(=O)c1ccco1)Nc1ccccc1 | 39.9% (inactive) |
| COc1cccc(NC(=S)NCc2ccccn2)c1 | -3.74% (inactive) |

| SMILES | inhibition |
| --- | --- |
| CC(C)(C)NCc1cc(Br)ccc1OC1CCCC1 | -4.37% (inactive) |
| COCCNC(=S)N/N=C/c1c(C)[nH]c2ccccc12 | 98% (active) |
| COc1cccc(NCCC(=O)c2cccc([N+](=O)[O-])c2)c1 | 97.4% (active) |
| O=C(COC(=O)c1cc(S(=O)(=O)N2CCOCC2)ccc1F)NC1CC1 | -8.45% (inactive) |
| O=C(CN1CCN(c2cccc(Cl)c2)CC1)Nc1ccc(S(=O)(=O)N2CCOCC2)cc1 | -14.5% (inactive) |
| Cc1n[nH]c(=O)c2c(NC(=O)CSc3ccccc3F)oc(C)c12 | 1.87% (inactive) |
| CCCn1nc(C(=O)NNC(=O)CCOc2ccccc2OCC)c2ccccc2c1=O | 16.7% (inactive) |
| O=C(N=C1SC2CS(=O)(=O)CC2N1c1ccccc1)c1ccccc1 (centres undefined) | -1.67% (inactive) |
| Clc1ccc(CN2CCN(/N=C/c3cccnc3)CC2)cc1 | 14.2% (inactive) |
| Cc1nnc(SCc2cccc(Cl)c2)n(N)c1=O | -0.251% (inactive) |
| O=C(NCCCN1CCCC1=O)c1cccc(S(=O)(=O)NCc2ccccc2)c1 | 0.0635% (inactive) |
| COCCN(CCOC)S(=O)(=O)NC[C@H]1O[C@@H](n2cnc3c(N)ncnc32)[C@H](O)[C@@H]1O | 2.26% (inactive) |
| O=C(COc1ccccc1F)NNC(=O)c1cc(Br)ccc1Cl | -9.96% (inactive) |
| Oc1ccc2ccccc2c1N=Nc1nccs1 | -13.2% (inactive) |
| NC(=O)c1ccsc1NC(=O)COC(=O)Cc1n[nH]c(=O)c2ccccc12 | -7.95% (inactive) |
| C/C(N)=C(/C#N)C(=O)COC(=O)CNS(=O)(=O)c1ccc(C)cc1 | -12.8% (inactive) |
| c1ccc2c(CNn3cnnc3)cccc2c1 | -6.4% (inactive) |
| CN(C)S(=O)(=O)c1cccc(NC(=O)COc2ccc3ccccc3c2)c1 | -11.4% (inactive) |
| Oc1cc2c(cc1O)CN(C(=S)NCCc1ccc(Cl)cc1)CCC2 | 97.9% (active) |
| O=C(c1cc2ccccc2o1)N1CCN(S(=O)(=O)c2ccc(Cl)s2)CC1 | -0.962% (inactive) |
| COc1cccc(-c2nc(CS(=O)(=O)CC(=O)NCCc3ccc(OC)c(OC)c3)c(C)o2)c1 | 46.6% (inactive) |
| Cc1ccc(-n2ncc3c(Nc4cccc(C(=O)O)c4)ncnc32)cc1 | 94% (active) |
